Results taken from PubChem BioAssay (NCI).
Compounds without any hit were thinned out: in the full panel of roughly 79,000, 15% have a hit. Unmarked numbers belong to inactive results. Active and inactive are the calls of the source. No stated cut-off is given here; in the data, active means growth inhibition above about 70%; inactive means the rest.

Columns and labels:
[1] = NCI Yeast Anticancer Drug Screen. Data for the rad50 strain (AID 155);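 further: 0% = growth of vehicle-only cultures of the same strain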; conditions: S. cerevisiae rad50 strain growth inhibition, active compounds read high
Procedure, shortened: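 Growth of the mutant yeast was measured after compound exposure and referenced to vehicle-treated cultures.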

[2] = NCI Yeast Anticancer Drug Screen. Data for the mec2-1 strain (AID 157); conditions: S. cerevisiae mec2-1 strain, active compounds read high
Procedure, shortened: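 Test agents were screened against the mec2-1 yeast strain, with defined DNA repair or cell cycle alteration. Growth was scored as inhibition against vehicle-only controls.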

[3] = NCI Yeast Anticancer Drug Screen. Data for the sgs1 mgt1 strain (AID 161);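 further: 0% = growth of cultures given vehicle only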; conditions: S. cerevisiae sgs1 mgt1 strain, active compounds read high
Procedure, shortened: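 Mutant yeast exposed to compound; growth scored against vehicle-only wells.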

[4] = NCI Yeast Anticancer Drug Screen. Data for the cln2 rad14 strain (AID 165);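 further: 0% = growth equal to vehicle treated cultures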; conditions: S. cerevisiae cln2 rad14 strain, active compounds read high
Procedure, shortened: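 Growth of compound-exposed yeast (cln2 rad14 genotype) measured and expressed as inhibition relative to vehicle.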

[5] = NCI Yeast Anticancer Drug Screen. Data for the bub3 strain (AID 167); conditions: S. cerevisiae bub3 mutant strain, active compounds read high
Procedure, shortened: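 Whole-cell yeast assay. The mutant strain was incubated with compounds, and growth inhibition was determined by comparison with vehicle-treated cells.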

[6] = NCI Yeast Anticancer Drug Screen. Data for the mlh1 rad18 strain (AID 175); conditions: S. cerevisiae mlh1 rad18 strain growth inhibition, active compounds read high
Procedure, shortened: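 In this whole-cell yeast screen, a strain with altered DNA damage repair is challenged with compound, and its growth is measured against matched vehicle-treated controls.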

[7] = at 5.0 µM (retest, dose inferred, filed as 0.5)
[8] = at 50.0 µM (retest, dose inferred, filed as 5.0)

For `CCC[CH2][Sn]([CH2]CCC)([O]C(=O)c1cc(OC)c(OC)c(OC)c1)[O]C(=O)c1cc(OC)c(OC)c(OC)c1`, the growth inhibition [1, 7] was 96% (active), the growth inhibition [1, 8] was 96% (active) and the growth inhibition ([1]; at 50.0 µM) was 71.9% (active). The growth inhibition [2, 7] was 96% (active), the growth inhibition [2, 8] was 96% (active) and the growth inhibition ([2]; at 50.0 µM) was 84.7% (active). The growth inhibition [3, 7] was 94% (active), the growth inhibition [3, 8] was 94% (active) and the growth inhibition ([3]; at 50.0 µM) was 74.8% (active). The growth inhibition [4, 7] was 95% (active), the growth inhibition [4, 8] was 95% (active) and the growth inhibition ([4]; at 50.0 µM) was 80% (active). The growth inhibition [5, 7] was 97% (active), the growth inhibition [5, 8] was 97% (active) and the growth inhibition ([5]; at 50.0 µM) was 74.8% (active). For the same compound, the growth inhibition [6, 7] was 96% (active), the growth inhibition [6, 8] was 96% (active) and the growth inhibition ([6]; at 50.0 µM) was 78.5% (active).

For `c1ccc2c(c1)CCCc1cc3ccccc3nc1-2`, the growth inhibition [1, 7] was 27%, the growth inhibition [1, 8] was 96% (active) and the growth inhibition ([1]; at 50.0 µM) was 84.8% (active). For the same compound, the growth inhibition [2, 7] was -30%, the growth inhibition [2, 8] was 98% (active) and the growth inhibition ([2]; at 50.0 µM) was 92.8% (active). The growth inhibition [3, 7] was -1%, the growth inhibition [3, 8] was 96% (active) and the growth inhibition ([3]; at 50.0 µM) was 93% (active). The growth inhibition [4, 7] was -12%, the growth inhibition [4, 8] was 96% (active) and the growth inhibition ([4]; at 50.0 µM) was 92% (active). The growth inhibition [5, 7] was 18%, the growth inhibition [5, 8] was 97% (active) and the growth inhibition ([5]; at 50.0 µM) was 91.9% (active). For the same compound, the growth inhibition [6, 7] was -36%, the growth inhibition [6, 8] was 96% (active) and the growth inhibition ([6]; at 50.0 µM) was 89.7% (active).

With `Cc1ccc(NC(=S)SCc2ccc(Cl)cc2)cc1Cl` the growth inhibition [1, 7] was 33%, the growth inhibition [1, 8] was 97% (active) and the growth inhibition ([1]; at 50.0 µM) was 90.5% (active). The growth inhibition [2, 7] was 19%, the growth inhibition [2, 8] was 98% (active) and the growth inhibition ([2]; at 50.0 µM) was 92.3% (active). For the same compound, the growth inhibition [3, 7] was 44%, the growth inhibition [3, 8] was 99% (active) and the growth inhibition ([3]; at 50.0 µM) was 92.2% (active). The growth inhibition [4, 7] was 40%, the growth inhibition [4, 8] was 98% (active) and the growth inhibition ([4]; at 50.0 µM) was 89.8% (active). For the same compound, the growth inhibition [5, 7] was 55%, the growth inhibition [5, 8] was 99% (active) and the growth inhibition ([5]; at 50.0 µM) was 91.9% (active). For the same compound, the growth inhibition [6, 7] was 23%, the growth inhibition [6, 8] was 97% (active) and the growth inhibition ([6]; at 50.0 µM) was 91% (active).

For `NNc1ccc2ccccc2n1`, the growth inhibition [1, 7] was -4%, the growth inhibition [1, 8] was 98% (active) and the growth inhibition ([1]; at 50.0 µM) was 87.5% (active). The growth inhibition [2, 7] was 1%, the growth inhibition [2, 8] was 93% (active) and the growth inhibition ([2]; at 50.0 µM) was 52.5%. For the same compound, the growth inhibition [3, 7] was 3%, the growth inhibition [3, 8] was 99% (active) and the growth inhibition ([3]; at 50.0 µM) was 46.2%. The growth inhibition [4, 7] was 6%, the growth inhibition [4, 8] was 52% and the growth inhibition ([4]; at 50.0 µM) was 86.9% (active). The growth inhibition [5, 7] was 14%, the growth inhibition [5, 8] was 99% (active) and the growth inhibition ([5]; at 50.0 µM) was 93.2% (active). For the same compound, the growth inhibition [6, 7] was 19%, the growth inhibition [6, 8] was 99% (active) and the growth inhibition ([6]; at 50.0 µM) was 93.4% (active).

With `CCCn1c(=O)c2ccccc2[n+]2c(-c3ccc([N+](=O)[O-])cc3)csc12` the growth inhibition [1, 7] was 5%, the growth inhibition [1, 8] was 91% (active) and the growth inhibition ([1]; at 50.0 µM) was 93% (active). For the same compound, the growth inhibition [2, 7] was 1%, the growth inhibition [2, 8] was 92% (active) and the growth inhibition ([2]; at 50.0 µM) was 91.8% (active). The growth inhibition [3, 7] was 1%, the growth inhibition [3, 8] was 67% and the growth inhibition ([3]; at 50.0 µM) was 92.1% (active). The growth inhibition [4, 7] was -7%, the growth inhibition [4, 8] was 77% (active) and the growth inhibition ([4]; at 50.0 µM) was 67.1%. The growth inhibition [5, 7] was -17%, the growth inhibition [5, 8] was 97% (active) and the growth inhibition ([5]; at 50.0 µM) was 93.5% (active). For the same compound, the growth inhibition [6, 7] was 11%, the growth inhibition [6, 8] was 85% (active) and the growth inhibition ([6]; at 50.0 µM) was 92.2% (active).

In the case of `CN(C)Cc1cc(N=Nc2ccc(Cl)c(Cl)c2)ccc1O`, the growth inhibition [1, 7] is reported as -16%, the growth inhibition [1, 8] is reported as 46% and the growth inhibition ([1]; at 50.0 µM) is reported as 86.5% (active). It also gave a growth inhibition [2, 7] of -11%, a growth inhibition [2, 8] of 31% and a growth inhibition ([2]; at 50.0 µM) of 64.4%. The growth inhibition [3, 7] was -20%, the growth inhibition [3, 8] was 44% and the growth inhibition ([3]; at 50.0 µM) was 82.7% (active). For the same compound, the growth inhibition [4, 7] was -31%, the growth inhibition [4, 8] was 34% and the growth inhibition ([4]; at 50.0 µM) was 71.8% (active). For the same compound, the growth inhibition [5, 7] was -33%, the growth inhibition [5, 8] was 40% and the growth inhibition ([5]; at 50.0 µM) was 88.5% (active). For the same compound, the growth inhibition [6, 7] was 0%, the growth inhibition [6, 8] was 56% and the growth inhibition ([6]; at 50.0 µM) was 84.7% (active).

Compound `BrCc1ccc([Si](c2ccccc2)(c2ccccc2)c2ccc(CBr)cc2)cc1` has a growth inhibition [1, 7] of -3%, a growth inhibition [1, 8] of -16% and a growth inhibition ([1]; at 50.0 µM) of 48.1%. For the same compound, the growth inhibition [2, 7] was 14%, the growth inhibition [2, 8] was 8% and the growth inhibition ([2]; at 50.0 µM) was 20.1%. The growth inhibition [3, 7] was -15%, the growth inhibition [3, 8] was -18% and the growth inhibition ([3]; at 50.0 µM) was 53%. For the same compound, the growth inhibition [4, 7] was -1%, the growth inhibition [4, 8] was -25% and the growth inhibition ([4]; at 50.0 µM) was 78.5% (active). For the same compound, the growth inhibition [5, 7] was -2%, the growth inhibition [5, 8] was -15% and the growth inhibition ([5]; at 50.0 µM) was 10.5%. It also gave a growth inhibition [6, 7] of 3%, a growth inhibition [6, 8] of -30% and a growth inhibition ([6]; at 50.0 µM) of 53.5%.

Work on `Cc1cc(Br)cc(C(=O)Cl)c1O` yielded a growth inhibition [1, 7] of -159%, a growth inhibition [1, 8] of -90% and a growth inhibition ([1]; at 50.0 µM) of 32.5%. The growth inhibition [2, 7] was -51%, the growth inhibition [2, 8] was -24% and the growth inhibition ([2]; at 50.0 µM) was 22%. The growth inhibition [3, 7] was -68%, the growth inhibition [3, 8] was -54% and the growth inhibition ([3]; at 50.0 µM) was 30.2%. It also gave a growth inhibition [4, 7] of -69%, a growth inhibition [4, 8] of -11% and a growth inhibition ([4]; at 50.0 µM) of 28.7%. The growth inhibition [5, 7] was -74%, the growth inhibition [5, 8] was -47% and the growth inhibition ([5]; at 50.0 µM) was 5.9%. For the same compound, the growth inhibition [6, 7] was -150%, the growth inhibition [6, 8] was -67% and the growth inhibition ([6]; at 50.0 µM) was 34.7%.

`OC1CC2OC2C1O` (stereo unspecified) gave a growth inhibition [1, 7] of -2%, a growth inhibition [1, 8] of 3% and a growth inhibition ([1]; at 50.0 µM) of -6.25%. The growth inhibition [2, 7] was -5%, the growth inhibition [2, 8] was 3% and the growth inhibition ([2]; at 50.0 µM) was 3.75%. For the same compound, the growth inhibition [3, 7] was -2%, the growth inhibition [3, 8] was 1% and the growth inhibition ([3]; at 50.0 µM) was -4.95%. It also gave a growth inhibition [4, 7] of -1%, a growth inhibition [4, 8] of -1% and a growth inhibition ([4]; at 50.0 µM) of 69.6%. For the same compound, the growth inhibition [5, 7] was 2%, the growth inhibition [5, 8] was 7% and the growth inhibition ([5]; at 50.0 µM) was 18.6%. For the same compound, the growth inhibition [6, 7] was -1%, the growth inhibition [6, 8] was 2% and the growth inhibition ([6]; at 50.0 µM) was -11.4%.

With `CCOC(=O)CC(O)(CCc1ccccc1)c1ccccc1` (stereo unspecified) the growth inhibition [1, 7] was -5%, the growth inhibition [1, 8] was 6% and the growth inhibition ([1]; at 50.0 µM) was 25.4%. For the same compound, the growth inhibition [2, 7] was 1%, the growth inhibition [2, 8] was 2% and the growth inhibition ([2]; at 50.0 µM) was 54.8%. It also gave a growth inhibition [3, 7] of -14%, a growth inhibition [3, 8] of 22% and a growth inhibition ([3]; at 50.0 µM) of -2.1%. The growth inhibition [4, 7] was -1%, the growth inhibition [4, 8] was -14% and the growth inhibition ([4]; at 50.0 µM) was -18.2%. For the same compound, the growth inhibition [5, 7] was 14%, the growth inhibition [5, 8] was 40% and the growth inhibition ([5]; at 50.0 µM) was 21.1%. The growth inhibition [6, 7] was -1%, the growth inhibition [6, 8] was 45% and the growth inhibition ([6]; at 50.0 µM) was 9.95%.

With `C=C(CN(C)C)C(=O)c1ccccc1[N+](=O)[O-]` the growth inhibition [1, 7] was 1%, the growth inhibition [1, 8] was 92% (active) and the growth inhibition ([1]; at 50.0 µM) was 8.5%. For the same compound, the growth inhibition [2, 7] was 10%, the growth inhibition [2, 8] was 96% (active) and the growth inhibition ([2]; at 50.0 µM) was 51.4%. For the same compound, the growth inhibition [3, 7] was 6%, the growth inhibition [3, 8] was 91% (active) and the growth inhibition ([3]; at 50.0 µM) was 74.2% (active). The growth inhibition [4, 7] was 99% (active), the growth inhibition [4, 8] was 91% (active) and the growth inhibition ([4]; at 50.0 µM) was -25.4%. The growth inhibition [5, 7] was 1%, the growth inhibition [5, 8] was 92% (active) and the growth inhibition ([5]; at 50.0 µM) was 71.7% (active). For the same compound, the growth inhibition [6, 7] was 8%, the growth inhibition [6, 8] was 92% (active) and the growth inhibition ([6]; at 50.0 µM) was 66.8%.

In the case of `CCc1cc(CC)c(-c2ccco2)c(COC(=O)NC)c1`, the growth inhibition [1, 7] is reported as -1%, the growth inhibition [1, 8] is reported as 68% and the growth inhibition ([1]; at 50.0 µM) is reported as 95.4% (active). The growth inhibition [2, 7] was -3%, the growth inhibition [2, 8] was 64% and the growth inhibition ([2]; at 50.0 µM) was 94.2% (active). For the same compound, the growth inhibition [3, 7] was -4%, the growth inhibition [3, 8] was 78% (active) and the growth inhibition ([3]; at 50.0 µM) was 94.3% (active). For the same compound, the growth inhibition [4, 7] was -7%, the growth inhibition [4, 8] was 25% and the growth inhibition ([4]; at 50.0 µM) was 77.4% (active). For the same compound, the growth inhibition [5, 7] was -8%, the growth inhibition [5, 8] was 72% (active) and the growth inhibition ([5]; at 50.0 µM) was 96% (active). For the same compound, the growth inhibition [6, 7] was -1%, the growth inhibition [6, 8] was 86% (active) and the growth inhibition ([6]; at 50.0 µM) was 96.3% (active).
